# Results taken from PubChem BioAssay (Tox21).
# Unmarked numbers belong to inactive results. Records with an inconclusive call do not appear. Entries that show only a call come without a potency. Calls of active or inactive are those of the source. Unless noted, the call rests on the fitted dose curve; in most records, active means well fitted curve in the direction sought with a large enough effect in the repeat runs; inconclusive means weak or mixed curves; inactive means flat fitted curve, though single readings scatter.
# Columns and labels:
# [1] = qHTS assay to test for compound auto fluorescence at 535 nm (green) in HEK293 cells (AID 720680)
# [2] = qHTS assay to test for compound auto fluorescence at 460 nm (blue) in HEK293 cell free culture (AID 720681)
# Summary of the method: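 Test compounds were pinned into cell-free culture medium (DMEM with 10% FBS) and fluorescence was read directly at Ex/Em 405/460 nm. Signals were expressed as fluorescence equivalents of triamterene, with DMSO vehicle as control.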
# [3] = qHTS assay to test for compound auto fluorescence at 535 nm (green) in HEK293 cell free culture (AID 720682)
# Summary of the method: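 No cells present: wells hold DMEM supplemented with 10% FBS, into which compound or vehicle is pinned. Green emission is then recorded (485 nm excitation, 535 nm emission) and scaled to fluorescein.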
# [4] = qHTS assay to test for compound auto fluorescence at 590 nm (red) in HEK293 cell free culture (AID 720683)
# Summary of the method: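 Tox21 10K library compounds were pinned into cell-free DMEM with 10% FBS and fluorescence was read at excitation 540 nm. Activity is expressed as Rose Bengal sodium equivalency.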
# [5] = qHTS assay to test for compound auto fluorescence at 590 nm (red) in HepG2 cell free culture (AID 720684)
# Summary of the method: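 Ex 540 / Em 590 nm read of compound in cell-free MEM (10% FBS). Rose Bengal sodium reference.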
# [6] = qHTS assay to test for compound auto fluorescence at 460 nm (blue) in HepG2 cell free culture (AID 720685)
# Summary of the method: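 Cell-free plates of MEM plus 10% FBS received 23 nL compound or DMSO vehicle; blue-channel (405/460 nm) intensity scored against triamterene as reference fluorophore.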
# [7] = qHTS assay to test for compound auto fluorescence at 535 nm (green) in HepG2 cell free culture (AID 720686)
# [8] = qHTS assay to test for compound auto fluorescence at 460 nm (blue) in HepG2 cells (AID 720687)
# Summary of the method: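 Cells (2,000/well in MEM with 10% FBS) attached overnight at 37 C, then were exposed to compound or DMSO for 1 hr at 37 C, 5% CO2. Fluorescence read at Ex/Em 405/460 nm, expressed as triamterene-equivalent signal.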
# [9] = target: Glucocorticoid receptor (Homo sapiens) (UniProt P04150); experiment: qHTS assay to identify small molecule agonists of the glucocorticoid receptor (GR) signaling pathway (AID 720691; active means well fitted activation curve with a large enough effect in the signal ratio in the repeat runs, not every such curve was filed as active; the % refers to the signal ratio; further: potency means the concentration at half of the fitted maximal effect)
# Summary of the method: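 Agonist-mode qHTS in HeLa cells stably expressing a glucocorticoid-response-element beta-lactamase reporter. Fluorescence intensity read with FRET substrate (2 h, room temperature) after 18 h compound treatment at 37 C.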
# [10] = target: Glucocorticoid receptor (Homo sapiens) (UniProt P04150); experiment: qHTS assay to identify small molecule antagonists of the glucocorticoid receptor (GR) signaling pathway (AID 720692; active means well fitted inhibition curve with a large enough effect in the signal ratio in the repeat runs, not every such curve was filed as active; the % refers to the signal ratio)
# Summary of the method: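 Inhibition of dexamethasone-driven (5 nM final) beta-lactamase expression was measured in GRE-reporter HeLa cells over 18 h at 37C. Fluorescence was read after 2 h with the B/G FRET substrate at room temperature.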
# Chain of Glucocorticoid receptor (Homo sapiens) (P04150 whole entry, looked up): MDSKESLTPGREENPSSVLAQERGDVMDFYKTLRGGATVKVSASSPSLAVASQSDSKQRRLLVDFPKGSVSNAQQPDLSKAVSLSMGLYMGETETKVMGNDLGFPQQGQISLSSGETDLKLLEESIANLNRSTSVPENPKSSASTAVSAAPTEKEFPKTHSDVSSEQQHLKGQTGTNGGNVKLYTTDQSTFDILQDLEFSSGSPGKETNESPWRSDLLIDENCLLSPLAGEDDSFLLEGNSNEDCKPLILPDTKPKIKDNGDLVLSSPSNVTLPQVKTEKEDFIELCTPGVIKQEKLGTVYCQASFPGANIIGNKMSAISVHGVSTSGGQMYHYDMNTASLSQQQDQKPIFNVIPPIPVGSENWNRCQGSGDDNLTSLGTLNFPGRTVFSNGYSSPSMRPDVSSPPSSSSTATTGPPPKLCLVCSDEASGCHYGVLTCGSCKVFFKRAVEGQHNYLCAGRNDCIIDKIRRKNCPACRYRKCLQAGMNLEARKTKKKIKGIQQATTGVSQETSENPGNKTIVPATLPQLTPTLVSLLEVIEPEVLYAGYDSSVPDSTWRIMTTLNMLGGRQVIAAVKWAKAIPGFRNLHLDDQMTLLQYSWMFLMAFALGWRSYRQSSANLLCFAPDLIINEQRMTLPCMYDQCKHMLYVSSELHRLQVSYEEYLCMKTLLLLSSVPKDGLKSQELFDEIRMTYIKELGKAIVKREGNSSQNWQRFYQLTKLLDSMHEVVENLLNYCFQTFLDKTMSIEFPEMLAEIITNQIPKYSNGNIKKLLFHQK
Structure (SMILES),outcome [1],outcome [2],outcome [3],outcome [4],outcome [5],outcome [6],outcome [7],outcome [8],Potency [9],Potency [10]
Cn1c(N)nc2c3cccnc3ccc21,inactive,inactive,inactive,inactive,inactive,inactive,inactive,inactive,–,–
O=C(O)C(Br)(Br)Br,inactive,inactive,inactive,inactive,inactive,inactive,inactive,inactive,–,–
Cc1ccc(S(=O)(=O)N[C@@H](CCCCN)C(=O)CCl)cc1,inactive,inactive,inactive,inactive,inactive,inactive,inactive,inactive,inactive,–
C#CC(C)(C)O,inactive,inactive,inactive,inactive,inactive,inactive,inactive,inactive,–,–
C[C@]12C=CC(=O)C=C1CC[C@@H]1[C@@H]2CC[C@@]2(C)[C@H]1CC[C@]2(C)O,inactive,inactive,inactive,inactive,inactive,inactive,inactive,inactive,–,–
CCN[C@@H](C)Cc1cccc(C(F)(F)F)c1,inactive,inactive,inactive,inactive,inactive,inactive,inactive,inactive,inactive,–
C=CCc1cc(OC)c2c(c1)OCO2,inactive,inactive,inactive,inactive,inactive,inactive,inactive,inactive,inactive,–
N#CC(Br)(Br)C(N)=O,inactive,inactive,inactive,inactive,inactive,inactive,inactive,inactive,–,–
O=C(Cl)C(Cl)Cl,inactive,inactive,inactive,inactive,inactive,inactive,inactive,inactive,inactive,–
NNC(N)=O,inactive,inactive,inactive,inactive,inactive,inactive,inactive,inactive,inactive,–
C[N+]1(C)CCCCC1,inactive,inactive,inactive,inactive,inactive,inactive,inactive,inactive,–,–
CC[C@@H](CO)NC(=O)[C@@H]1C=C2c3cccc4[nH]cc(c34)C[C@H]2N(C)C1,inactive,inactive,inactive,inactive,inactive,inactive,inactive,inactive,inactive,–
Cl/C=C/CCl,inactive,inactive,inactive,inactive,inactive,inactive,inactive,inactive,inactive,–
CCC(C)(C#N)N=NC(C)(C#N)CC (centres undefined),inactive,inactive,inactive,inactive,inactive,inactive,inactive,inactive,–,–
O=P(O)(O)c1ccccc1,inactive,inactive,inactive,inactive,inactive,inactive,inactive,inactive,–,–
O=C1C2CC=CCC2C(=O)N1SC(Cl)(Cl)Cl (centres undefined),inactive,inactive,inactive,inactive,inactive,inactive,inactive,inactive,–,–
N[C@@H]1C[C@H]1c1ccccc1,inactive,inactive,inactive,inactive,inactive,inactive,inactive,inactive,–,–
COc1cc(CC(C)N)cc(OC)c1OC (centres undefined),inactive,inactive,inactive,inactive,inactive,inactive,inactive,inactive,inactive,–
CS(=O)(=O)Cl,inactive,inactive,inactive,inactive,inactive,inactive,inactive,inactive,–,–
CC(C)c1ccc(O)cc1,inactive,inactive,inactive,inactive,inactive,inactive,inactive,inactive,inactive,–
Cc1ccc(-c2nc3ccc(C)cn3c2CC(=O)N(C)C)cc1,inactive,inactive,inactive,inactive,inactive,inactive,inactive,inactive,23.9 µM (active),–
CS(=O)(=O)c1ccc(C(=O)C2C(=O)CCCC2=O)c(Cl)c1COCC(F)(F)F,inactive,inactive,inactive,inactive,inactive,inactive,inactive,inactive,inactive,–
CCOC1Oc2ccc(OS(C)(=O)=O)cc2C1(C)C (centres undefined),inactive,inactive,inactive,inactive,inactive,inactive,inactive,inactive,–,–
CN(CCO)CCO,inactive,inactive,inactive,inactive,inactive,inactive,inactive,inactive,inactive,–
O=C(O)CBr,inactive,inactive,inactive,inactive,inactive,inactive,inactive,inactive,–,–
ClCCCCl,inactive,inactive,inactive,inactive,inactive,inactive,inactive,inactive,inactive,–
CC(C)(N)Cc1ccc(Cl)cc1,inactive,inactive,inactive,inactive,inactive,inactive,inactive,inactive,–,–

Structure (SMILES),outcome [1],outcome [2],outcome [3],outcome [4],outcome [5],outcome [6],outcome [7],outcome [8],Potency [9],Potency [10]
O=C(O)c1c(Cl)ccc2cc(Cl)cnc12,inactive,inactive,inactive,inactive,inactive,inactive,inactive,inactive,inactive,–
NNCc1ccccc1,inactive,inactive,inactive,inactive,inactive,inactive,inactive,inactive,inactive,–
CCCC[N+](=O)[O-],inactive,inactive,inactive,inactive,inactive,inactive,inactive,inactive,inactive,–
CC(=NC#N)N(C)Cc1ccc(Cl)nc1,inactive,inactive,inactive,inactive,inactive,inactive,inactive,inactive,–,–
C#CCOC(=O)/C=C(C)/C=C/CC(C)CCCC(C)C (centres undefined),inactive,inactive,inactive,inactive,inactive,inactive,inactive,inactive,inactive,–
CCC1(c2ccccc2)CCC(=O)NC1=O (centres undefined),inactive,inactive,inactive,inactive,inactive,inactive,inactive,inactive,–,–
C=C1C[C@@H]2[C@H](CC[C@]3(C)C(=O)CC[C@@H]23)[C@@]2(C)C=CC(=O)C=C12,inactive,inactive,inactive,inactive,inactive,inactive,inactive,inactive,–,–
BrCc1ccc(Br)cc1,inactive,inactive,inactive,inactive,inactive,inactive,inactive,inactive,–,–
CC(C)(C1CCC(O)CC1)C1CCC(O)CC1 (centres undefined),inactive,inactive,inactive,inactive,inactive,inactive,inactive,inactive,–,–
CON(C)C(=O)Nc1ccc(Br)c(Cl)c1,inactive,inactive,inactive,inactive,inactive,inactive,inactive,inactive,inactive,–
CCCCS(=O)(=O)Cl,inactive,inactive,inactive,inactive,inactive,inactive,inactive,inactive,inactive,–
CN(C)CCc1c[nH]c2cccc(OP(=O)(O)O)c12,inactive,inactive,inactive,inactive,inactive,inactive,inactive,inactive,–,–
CCC(=O)OC1(c2ccccc2)CCN(C)CC1,inactive,inactive,inactive,inactive,inactive,inactive,inactive,inactive,inactive,inactive
CNC(=O)Oc1cc(C)c(N(C)C)c(C)c1,inactive,inactive,inactive,inactive,inactive,inactive,inactive,inactive,inactive,inactive
C[C@H](N)C(=O)c1ccccc1,inactive,inactive,inactive,inactive,inactive,inactive,inactive,inactive,inactive,inactive
CCOC(=O)N(C)N=O,inactive,inactive,inactive,inactive,inactive,inactive,inactive,inactive,inactive,inactive
BrCCc1ccccc1,inactive,inactive,inactive,inactive,inactive,inactive,inactive,inactive,inactive,inactive
CC(C)(C)c1cc(O)ccc1O,inactive,inactive,inactive,inactive,inactive,inactive,inactive,inactive,inactive,inactive
C=C1CC[C@@]2(O)[C@H]3Cc4ccc(O)c5c4[C@@]2(CCN3CC2CC2)[C@H]1O5,inactive,inactive,inactive,inactive,inactive,inactive,inactive,inactive,inactive,–
CCOC(=O)CC(SP(=S)(OC)OC)C(=O)OCC (centres undefined),inactive,inactive,inactive,inactive,inactive,inactive,inactive,inactive,inactive,inactive
OP(O)c1ccccc1,inactive,inactive,inactive,inactive,inactive,inactive,inactive,inactive,inactive,inactive
C/C(=N\NC(=O)Nc1cc(F)cc(F)c1)c1ncccc1C(=O)O,inactive,inactive,inactive,inactive,inactive,inactive,inactive,inactive,inactive,inactive
CCOC(=O)NC(C)(C)Cc1ccc(Cl)cc1,inactive,inactive,inactive,inactive,inactive,inactive,inactive,inactive,inactive,inactive
C=C(C)[C@H]1CN[C@H](C(=O)O)[C@H]1CC(=O)O,inactive,inactive,inactive,inactive,inactive,inactive,inactive,inactive,inactive,inactive
CC(C)(O)C(Cl)(Cl)Cl,inactive,inactive,inactive,inactive,inactive,inactive,inactive,inactive,inactive,–
CCCCCCC1CCOC1=O (centres undefined),inactive,inactive,inactive,inactive,inactive,inactive,inactive,inactive,inactive,inactive
CC[C@H](O)C(C[C@H](C)N(C)C)(c1ccccc1)c1ccccc1,inactive,inactive,inactive,inactive,inactive,inactive,inactive,inactive,inactive,inactive
